# For some assays here: Measured potencies and affinities stand elsewhere. Calls of active or inactive are those of the source.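 The calls were made as follows, unless noted: active = hit in primary screen, with calcium signal over 5 SD above buffer well mean in both duplicates; inactive = the rest.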
# Tests used:
# [1] = tested on: TRPC4 beta (transient receptor potential cation channel C4), mouse; assay: TRPC4 cation channel opening, retest – cell-based, Fluo4 calcium, HEK293 TRPC4beta/mu-opioid, duplicates, 10 µM, confirmation (AID 2426;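 active = fluorescence ratio normalized to control raised more than 50% in primary screen plus both repeat runs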;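 as to activation: percent rise of integrated ratio over buffer wells lacking compound which define 0%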); conditions: Fluo4 calcium fluorescence, at 10 µM; active compounds read high
# [2] = tested on: transient receptor potential cation channel C4 beta (TRPC4), mouse; assay: TRPC4 cation channel opening, second retest – cell-based, second round, Fluo4, HEK293 TRPC4beta/mu-opioid, 1 µM, confirmation (AID 2461;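 active = primary screen active and over 50% activation in each of two duplicate runs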;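 as to activation: 0% = wells without test compound as baseline of integrated fluorescence ratio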); conditions: Fluo4 calcium fluorescence, at 1 µM; active compounds read high
# [3] = tested on: TRPC4 (transient receptor potential cation channel C4 beta), mouse; assay: potentiation of DAMGO EC20 TRPC4 response – cell-based, second round, Fluo-4, HEK293 TRPC4beta/mu-opioid, 1 µM, confirmation (AID 2554;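 active = primary screen hit whose fluorescence ratio, in both repeats, exceeds the weak agonist control mean by 3 SD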); conditions: DAMGO EC20, Fluo-4 calcium flux, at 1 µM; active compounds read high
# [4] = tested on: TRPC4 beta (transient receptor potential cation channel C4), mouse; assay: potentiation of DAMGO EC20 TRPC4 response – cell-based, Fluo-4, HEK293 TRPC4beta/mu-opioid, confirmation (AID 2555;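 active = primary screen hit whose calcium fluorescence ratio, in both repeats, exceeds the weak agonist control mean by 3 SD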); conditions: DAMGO EC20, Fluo-4 calcium flux, at 10 µM; active compounds read high
# [5] = molecular target: Short transient receptor potential channel 4 (Mus musculus) (UniProt Q9QUQ5); assay: blockers of DAMGO-evoked TRPC4 calcium flux – cell-based, Fluo4, HEK293 TRPC4beta/mu-opioid, confirmation (AID 2636;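 active = calcium signal cut by more than 3 SD below the full-agonist control yet still positive, in both repeats and the earlier primary screen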); conditions: at 10 µM; active compounds read high
# [6] = molecular target: Short transient receptor potential channel 4 (Mus musculus) (UniProt Q9QUQ5); assay: blockers of DAMGO-evoked TRPC4 calcium flux – cell-based, second round, Fluo4, HEK293 TRPC4beta/mu-opioid, 1 µM, confirmation (AID 2637;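 active = calcium signal ratio cut to more than 3 SD under the fully stimulated control mean yet still positive, in both repeats and the primary screen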); conditions: at 1 µM; active compounds read high
# [7] = molecular target: Short transient receptor potential channel 4 (Mus musculus) (UniProt Q9QUQ5); assay: potentiation of DAMGO-evoked TRPC4 calcium signal – cell-based, HEK293 TRPC4/mu-opioid, Fluo-4 calcium, EC20 DAMGO, dose response (AID 434941;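 active = earlier screen potentiator hit that boosts the TRPC4 ion channel at some dose, with a dose response; inactive = no potentiation, no dose response, or not a prior hit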;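 also: calcium entry triggered by an EC20 dose of DAMGO at the co-expressed mu-opioid receptor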); conditions: HEK293 TRPC4/mu-opioid cells, Fluo-4 calcium fluorescence; series mostly up to 20 µM
# [8] = molecular target: Short transient receptor potential channel 4 (Mus musculus) (UniProt Q9QUQ5); assay: block of DAMGO-driven TRPC4 calcium entry – cell-based, HEK293 TRPC4/mu-opioid, Fluo-4 calcium, dose response (AID 434942;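 active = primary screen inhibitor hit that blocks the TRPC4 channel at some tested dose, yielding a dose curve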); conditions: HEK293 TRPC4/mu-opioid cells, DAMGO-evoked Fluo-4 calcium ratio; series mostly up to 20 µM
# [9] = molecular target: Short transient receptor potential channel 6 (Mus musculus) (UniProt Q61143); assay: TRPC6 blockade by TRPC4 inhibitor hits – cell-based, HEK293, membrane potential dye, duplicate, selectivity assay for TRPC4 inhibitor project, confirmation (AID 434948;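 active = active in primary screen and both duplicates, each dropping signal beyond three positive-control SD with fluorescence still positive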); conditions: HEK293 TRPC6, membrane potential dye fluorescence, at 10 µM, stimulated with maximal-effect acetylcholine; active compounds read high
# [10] = molecular target: Short transient receptor potential channel 6 (Mus musculus) (UniProt Q61143); assay: TRPC6 opening by TRPC4 activator hits – cell-based, HEK293, membrane potential dye, duplicate, selectivity assay for TRPC4 activator project, confirmation (AID 434950;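 active = membrane potential signal rise above negative control mean plus 3 SD in both duplicates, also active in the earlier TRPC4 screen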;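 as to activation: 0% = buffer only wells and 100% = acetylcholine maximal-effect wells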); conditions: HEK293 TRPC6, membrane potential fluorescence, at 10 µM; activation: active compounds read high; outcome: activation
# [11] = molecular target: Short transient receptor potential channel 6 (Mus musculus) (UniProt Q61143); assay: positive modulators of mouse TRPC6 channel – HEK293 cells, membrane potential dye, duplicate, selectivity assay for TRPC4 potentiator project, confirmation (AID 434952;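 active = compound raising the membrane signal above positive-control mean plus 3 SD in both repeats, and a primary screen hit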); conditions: HEK293 TRPC6, membrane potential dye fluorescence, at 10 µM, maximal acetylcholine added after compound; active compounds read high
# [12] = molecular target: Short transient receptor potential channel 4 (Mus musculus) (UniProt Q9QUQ5); assay: calcium flux activators in TRPC4/5HT1a cells, counter-screen for TRPC4 activator project, cell-based, second counter screen, HEK293 TRPC4/5HT1a, Fluo-4 (AID 434977;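 active = calcium signal rise above buffer-control mean plus 5 SD in both duplicates, and also a hit in the primary screen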;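 as to activation: plate controls were assay buffer for no effect and maximal serotonin response for full effect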); conditions: Fluo-4 calcium flux, at 10 µM; active compounds read high
# [13] = serotonin-gated TRPC4 signal block – cell-based, second counter screen, HEK293 TRPC4/5HT1a, Fluo-4, counter-screen for TRPC4 inhibitor project, confirmation (AID 434978;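 active = primary screen active whose calcium signal fell more than 3 SD beyond the full-serotonin control mean in both duplicate plates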;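 also: serotonin given first at submaximal then at maximal dose after compound preincubation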); conditions: Fluo-4 calcium flux, at 10 µM, serotonin added to trigger calcium flux; active compounds read high
# [14] = tested on: TRPC4 (mouse), co-expressed with 5HT1a in HEK293; assay: enhancement of serotonin-evoked TRPC4 response – cell-based, second counter screen, HEK293 TRPC4/5HT1a, Fluo-4, counter-screen for TRPC4 potentiator project, confirmation (AID 434979;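 active = signal rise over 3 SD above mean of control wells given weak agonist, in both repeats and first screen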); conditions: Fluo-4 calcium flux, at 10 µM, serotonin added at its EC20 dose; active compounds read high
# [15] = nonspecific calcium rise without TRPC4 – cell-based, HEK293 mu-opioid receptor line, counter-screen for TRPC4 activator project, confirmation (AID 449723); conditions: HEK293 mu-opioid cells, Fluo-4 calcium fluorescence, at 10 µM; active compounds read high;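 also: counter screen cells carry the mu-opioid receptor alone and lack TRPC4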
# [16] = nonspecific potentiation of DAMGO calcium response – cell-based, HEK293 mu-opioid receptor line, counter-screen for TRPC4 allosteric potentiator project, confirmation (AID 449724;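 active = calcium signal rise more than 3 SD above the low-dose agonist control mean, in both duplicate plates and the primary screen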); conditions: HEK293 mu-opioid receptor cells, Fluo-4 calcium flux, at 10 µM, compound added before EC20 DAMGO stimulus; active compounds read high
# Sequence of Short transient receptor potential channel 4 (Mus musculus) (Q9QUQ5 whole entry, looked up): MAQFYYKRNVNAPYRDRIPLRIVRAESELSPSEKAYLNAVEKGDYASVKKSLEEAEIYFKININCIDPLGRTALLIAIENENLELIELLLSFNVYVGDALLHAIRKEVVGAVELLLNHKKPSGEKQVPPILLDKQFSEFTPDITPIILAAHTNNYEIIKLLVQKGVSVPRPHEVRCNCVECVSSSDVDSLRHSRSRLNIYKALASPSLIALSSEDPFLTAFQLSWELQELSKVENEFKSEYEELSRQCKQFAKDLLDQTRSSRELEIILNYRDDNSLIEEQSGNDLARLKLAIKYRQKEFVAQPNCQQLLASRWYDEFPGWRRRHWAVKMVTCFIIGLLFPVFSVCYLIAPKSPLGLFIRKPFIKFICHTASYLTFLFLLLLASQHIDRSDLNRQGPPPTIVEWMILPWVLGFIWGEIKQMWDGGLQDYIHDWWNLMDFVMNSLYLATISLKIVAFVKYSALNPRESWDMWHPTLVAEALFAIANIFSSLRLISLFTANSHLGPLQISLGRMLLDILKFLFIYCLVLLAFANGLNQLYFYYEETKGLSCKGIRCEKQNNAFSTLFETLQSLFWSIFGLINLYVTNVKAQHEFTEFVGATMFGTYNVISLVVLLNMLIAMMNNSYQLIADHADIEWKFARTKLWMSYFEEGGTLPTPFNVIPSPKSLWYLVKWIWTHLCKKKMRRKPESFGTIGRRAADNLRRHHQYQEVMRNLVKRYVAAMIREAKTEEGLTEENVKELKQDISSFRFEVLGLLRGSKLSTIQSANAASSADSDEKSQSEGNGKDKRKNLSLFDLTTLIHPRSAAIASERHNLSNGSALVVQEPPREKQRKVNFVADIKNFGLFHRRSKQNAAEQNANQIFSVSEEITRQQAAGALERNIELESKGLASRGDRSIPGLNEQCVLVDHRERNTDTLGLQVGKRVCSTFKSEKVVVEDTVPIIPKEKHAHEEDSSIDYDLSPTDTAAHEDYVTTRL
# Sequence of Short transient receptor potential channel 6 (Mus musculus) (Q61143 whole entry, looked up): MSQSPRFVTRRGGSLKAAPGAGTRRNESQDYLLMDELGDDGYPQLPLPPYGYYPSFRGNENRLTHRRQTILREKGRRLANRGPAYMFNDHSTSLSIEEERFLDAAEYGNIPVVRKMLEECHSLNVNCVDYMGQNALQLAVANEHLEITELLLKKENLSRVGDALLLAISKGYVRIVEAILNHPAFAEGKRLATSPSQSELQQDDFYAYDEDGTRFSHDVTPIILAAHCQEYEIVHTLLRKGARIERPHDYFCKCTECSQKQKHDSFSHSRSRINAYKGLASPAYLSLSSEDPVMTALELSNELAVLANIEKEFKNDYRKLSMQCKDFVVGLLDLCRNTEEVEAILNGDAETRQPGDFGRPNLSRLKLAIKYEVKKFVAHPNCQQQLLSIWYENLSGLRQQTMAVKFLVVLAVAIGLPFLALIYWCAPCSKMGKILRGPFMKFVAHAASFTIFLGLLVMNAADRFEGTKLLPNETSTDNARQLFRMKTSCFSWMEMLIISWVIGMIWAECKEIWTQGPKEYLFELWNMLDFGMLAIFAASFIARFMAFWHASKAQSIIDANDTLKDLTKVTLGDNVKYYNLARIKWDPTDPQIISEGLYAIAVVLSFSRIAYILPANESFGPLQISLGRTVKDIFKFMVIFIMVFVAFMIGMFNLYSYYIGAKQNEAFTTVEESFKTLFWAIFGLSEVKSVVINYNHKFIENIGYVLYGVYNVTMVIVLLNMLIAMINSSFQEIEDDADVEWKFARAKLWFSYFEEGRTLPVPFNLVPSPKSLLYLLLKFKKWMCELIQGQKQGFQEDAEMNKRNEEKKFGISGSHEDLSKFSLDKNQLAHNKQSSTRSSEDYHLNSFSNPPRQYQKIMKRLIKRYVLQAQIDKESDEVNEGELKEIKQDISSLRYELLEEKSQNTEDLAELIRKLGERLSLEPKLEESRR
smiles,measurement,setting,value
Cc1ccc(Cn2c(SCCN3CCCCC3)nc3c2c(=O)n(C)c(=O)n3C)cc1,activation,[1],114% (active)
same,outcome,[2],inactive
same,potentiation,[3],8% (active)
same,potentiation,[4],13% (active)
same,outcome,[5],inactive
same,outcome,[6],inactive
same,outcome,[7],inactive
same,outcome,[8],inactive
same,outcome,[9],inactive
same,outcome,[10],inactive
same,outcome,[11],inactive
same,activation,[12],8.42% (active)
same,outcome,[13],inactive
same,potentiation,[14],81% (active)
same,outcome,[15],inactive
same,outcome,[16],inactive
CCC(=O)NC(C)C(c1cccs1)N1CCN(c2ccccc2)CC1 (centres undefined),outcome,[1],inactive
same,outcome,[2],inactive
same,outcome,[3],inactive
same,outcome,[4],inactive
same,outcome,[5],inactive
same,outcome,[6],inactive
same,outcome,[7],inactive
same,outcome,[8],inactive
same,outcome,[9],inactive
same,activation,[10],29% (active)
same,outcome,[11],inactive
same,outcome,[12],inactive
same,outcome,[13],inactive
same,outcome,[14],inactive
same,outcome,[15],inactive
same,outcome,[16],inactive
Cc1csc2c(N3CCN(C(=O)Nc4ccccc4)CC3)ncnc12,activation,[1],99% (active)
same,outcome,[2],inactive
same,outcome,[3],inactive
same,outcome,[4],inactive
same,outcome,[5],inactive
same,outcome,[6],inactive
same,outcome,[7],inactive
same,outcome,[8],inactive
same,outcome,[9],inactive
same,outcome,[10],inactive
same,outcome,[11],inactive
same,activation,[12],48.3% (active)
same,outcome,[13],inactive
same,outcome,[14],inactive
same,outcome,[15],inactive
same,outcome,[16],inactive
COc1cc(OC)cc(C(=O)NC(=S)NNC(=O)Cc2cccs2)c1,activation,[1],101% (active)
same,outcome,[2],inactive
same,outcome,[3],inactive
same,outcome,[4],inactive
same,outcome,[5],inactive
same,outcome,[6],inactive
same,outcome,[7],inactive
same,outcome,[8],inactive
same,outcome,[9],inactive
same,outcome,[10],inactive
same,outcome,[11],inactive
same,activation,[12],58.2% (active)
same,outcome,[13],inactive
same,outcome,[14],inactive
same,activation,[15],20.6% (active)
same,outcome,[16],inactive
Cc1cc(OCCn2ccnc2)cc(C)c1Cl,activation,[1],146% (active)
same,outcome,[2],inactive
same,outcome,[3],inactive
same,outcome,[4],inactive
same,outcome,[5],inactive
same,outcome,[6],inactive
same,outcome,[7],inactive
same,outcome,[8],inactive
same,outcome,[9],inactive
same,activation,[10],42% (active)
same,outcome,[11],inactive
same,activation,[12],34.8% (active)
same,outcome,[13],inactive
same,outcome,[14],inactive
same,outcome,[15],inactive
same,outcome,[16],inactive
CN(C)CCCN(C(=O)c1ccc(S(=O)(=O)N2CCc3ccccc3C2)cc1)c1nc2c(F)cc(F)cc2s1,activation,[1],73% (active)
same,outcome,[2],inactive
same,outcome,[3],inactive
same,outcome,[4],inactive
same,outcome,[5],inactive
same,outcome,[6],inactive
same,outcome,[7],inactive
same,outcome,[8],inactive
same,outcome,[9],inactive
same,outcome,[10],inactive
same,outcome,[11],inactive
same,outcome,[12],inactive
same,outcome,[13],inactive
same,outcome,[14],inactive
same,outcome,[15],inactive
same,outcome,[16],inactive
CN(CCc1ccccn1)C(=O)CC1C(=O)NCCN1Cc1cccc(F)c1 (centres undefined),activation,[1],214% (active)
same,outcome,[2],inactive
same,outcome,[3],inactive
same,outcome,[4],inactive
same,outcome,[5],inactive
same,outcome,[6],inactive
same,outcome,[7],inactive
same,outcome,[8],inactive
same,outcome,[9],inactive
same,outcome,[10],inactive
same,outcome,[11],inactive
same,activation,[12],60.9% (active)
same,outcome,[13],inactive
same,outcome,[14],inactive
same,outcome,[15],inactive
same,outcome,[16],inactive
COc1ccc(-c2nn(-c3ccccc3C)cc2CNCc2cccnc2)cc1F,activation,[1],128% (active)
same,outcome,[2],inactive
same,outcome,[3],inactive
same,outcome,[4],inactive
same,outcome,[5],inactive
same,outcome,[6],inactive
same,outcome,[7],inactive
same,outcome,[8],inactive
same,outcome,[9],inactive
same,activation,[10],33% (active)
same,outcome,[11],inactive
same,outcome,[12],inactive
same,outcome,[13],inactive
same,outcome,[14],inactive
same,outcome,[15],inactive
same,outcome,[16],inactive
Cc1sc2ncnc(NCC(c3ccco3)N3CCCC3)c2c1C (centres undefined),activation,[1],143% (active)
same,activation,[2],178% (active)
same,outcome,[3],inactive
same,outcome,[4],inactive
same,outcome,[5],inactive
same,outcome,[6],inactive
same,outcome,[7],inactive
same,outcome,[8],inactive
same,outcome,[9],inactive
same,outcome,[10],inactive
same,outcome,[11],inactive
same,activation,[12],78.8% (active)
same,outcome,[13],inactive
same,outcome,[14],inactive
same,outcome,[15],inactive
same,outcome,[16],inactive
O=C(CCCCn1c(=O)[nH]c2ccccc2c1=O)NC1CCN(Cc2ccccc2)CC1,outcome,[1],inactive
same,outcome,[2],inactive
same,outcome,[3],inactive
same,outcome,[4],inactive
same,outcome,[5],inactive
same,outcome,[6],inactive
same,outcome,[7],inactive
same,outcome,[8],inactive
same,outcome,[9],inactive
same,activation,[10],35% (active)
same,outcome,[11],inactive
same,outcome,[12],inactive
same,outcome,[13],inactive
same,outcome,[14],inactive
same,outcome,[15],inactive
same,outcome,[16],inactive
COc1ccc(C(CNc2nc(-c3cccnc3)nc3ccccc23)N(C)C)cc1 (centres undefined),activation,[1],235% (active)
same,activation,[2],84% (active)
same,outcome,[3],inactive
same,outcome,[4],inactive
same,outcome,[5],inactive
same,outcome,[6],inactive
same,outcome,[7],inactive
same,outcome,[8],inactive
same,outcome,[9],inactive
same,outcome,[10],inactive
same,outcome,[11],inactive
same,activation,[12],18% (active)
same,outcome,[13],inactive
same,outcome,[14],inactive
same,outcome,[15],inactive
same,outcome,[16],inactive
CN(C)C(CNC(=O)CCS(=O)(=O)c1ccccc1)c1ccccc1 (centres undefined),activation,[1],77% (active)
same,activation,[2],75% (active)
same,outcome,[3],inactive
same,outcome,[4],inactive
same,outcome,[5],inactive
same,outcome,[6],inactive
same,outcome,[7],inactive
same,outcome,[8],inactive
same,outcome,[9],inactive
same,outcome,[10],inactive
same,outcome,[11],inactive
same,outcome,[12],inactive
same,outcome,[13],inactive
same,outcome,[14],inactive
same,outcome,[15],inactive
same,outcome,[16],inactive
CCOC(=O)C1(Cc2cccc(F)c2)CCN(Cc2cnn(CC)c2)CC1,activation,[1],118% (active)
same,activation,[2],92% (active)
same,outcome,[3],inactive
same,outcome,[4],inactive
same,outcome,[5],inactive
same,outcome,[6],inactive
same,outcome,[7],inactive
same,outcome,[8],inactive
same,outcome,[9],inactive
same,activation,[10],51.5% (active)
same,outcome,[11],inactive
same,outcome,[12],inactive
same,outcome,[13],inactive
same,outcome,[14],inactive
same,outcome,[15],inactive
same,outcome,[16],inactive
CCOC(=O)C1(Cc2cccc(F)c2)CCN(Cc2cnn(CC)c2C)CC1,activation,[1],100% (active)
same,activation,[2],94% (active)
same,outcome,[3],inactive
same,outcome,[4],inactive
same,outcome,[5],inactive
same,outcome,[6],inactive
same,outcome,[7],inactive
same,outcome,[8],inactive
same,outcome,[9],inactive
same,activation,[10],64% (active)
same,outcome,[11],inactive
same,outcome,[12],inactive
same,outcome,[13],inactive
same,outcome,[14],inactive
same,outcome,[15],inactive
same,outcome,[16],inactive

# Source: PubChem BioAssay
